Drawing on PubChem BioAssay (Tox21), this text covers Potency for 40 compounds.

Values joined by “and” are separate entries in the source; they are usually repeats but may differ in a detail not shown here. Equal entries are not always repeated. Records with an inconclusive call do not appear. A call without a number means that no potency is given here. More than one record can exist for a structure, and the calls need not agree. Active and inactive are the calls of the source. The call rests on the fitted dose curve; in most records, active means well fitted activation curve with a large enough effect in the repeat runs; inconclusive means weak or mixed curves; inactive means flat fitted curve, though single readings scatter.
Potency means the concentration at half of the fitted maximal effect.

This assay in a line: A CellTox Green Cytotoxicity Assay to monitor cytotoxicity in HepG2 cells - 16 hour (AID 1224876). Further: nearly all actives have a fitted effect of over 45% in size. The note with it: CellTox Green fluorescence; series mostly up to 76.8 µM. An excerpt: National Center for Advancing Translational Sciences [NCATS]
NIH Chemical Genomics Center [NCGC]
U.S. Environmental Protection Agency [EPA]
National Institutes of Environmental Health Sciences [NIEHS]
National Toxicology Program [NTP]
Cell-based models are critical for drug discovery. Determining the natural cytotoxic effects resulting from test compounds is an essential research activity. A CellTox Green Cytotoxicity Assay to monitor cytotoxicity in real time of continues cell culture during 40 hours of the compound treatment was used to screen Tox21 10K library compounds in HepG2 cells. CellTox Green Cytotoxicity Assay is a nonlytic, homogeneous, biofluorescent method to measure cytotoxicity in cell culture after experimental manipulation. The assay system uses a proprietary asymmetric cyanine dye that is excluded from viable cells but preferentially stains the dead cell's DNA. […] Viable cells produce no appreciable increases in fluorescence. Therefore, the fluorescence signal produced by the binding interaction with dead cell DNA is proportional to cytotoxicity.
The mixture of HepG2 cell suspension and reagents were dispensed at 600cells/6 ul/well in 1536-well tissue culture treated black solid bottom plates using a Multidrop dispenser. After the assay plates were incubated at a 37 C/5% CO2 incubator for 5 hours, 23 nL of compounds dissolved in DMSO, positive and negative controls was transferred to the assay plate by a pintool work station. The plates were incubated at 37 C for 40 hours. The fluorescence intensity were measured at 0h, 8h, 16h, 24h, 32h and 40h time points using ViewLux plate reader during compound treatment.
With `Oc1ccccc1-c1ccccc1`, the Potency result is “inactive”.
On to `CCCCCCCCCCCCCC[P+](CCCCCC)(CCCCCC)CCCCCC`, for which the Potency was 12.4 µM (active) and 22.1 µM (active) and inactive.
For `CCCC[N+]1(C)CCCC1`, the Potency result was “inactive”.
With `Cc1cc(Cl)ccc1OCC(=O)O` the entry was “inactive”; with `CCCCn1cc[n+](C)c1`, “inactive”.
In the case of `CCCC[n+]1ccc(C)cc1` it was “inactive and 54.7 µM (active)”; in that of `Nc1ccc(Cl)cc1`, “inactive”; in that of `CNC`, “inactive”.
As to `CCCCCCn1cc[n+](C)c1`, the Potency entry was “inactive”.
Take `COc1ccccc1N`: the Potency result was “inactive”.
With `C1CCC(NC2CCCCC2)CC1` the entry was “inactive”; with `CCCCCCCCCCCC(=O)O`, “inactive”; with `O=C(O)CC(O)(CC(=O)O)C(=O)O`, “inactive”.
Take `CCCC[n+]1cccc(C)c1`: the Potency entry was “inactive”.
As for `O=C(O)CCl`, the Potency result was “inactive”.
In the case of `CCCCCC[n+]1ccccc1` it was “inactive”; in that of `O=[N+]([O-])c1ccccc1O`, “inactive”.
Take `CCC(=O)C(CC(C)N(C)C)(c1ccccc1)c1ccccc1` (stereo not given): the Potency entry is “inactive”.
In the case of `CCCCCCCCCCn1cc[n+](C)c1` it was “inactive”; in that of `OCCOc1ccccc1`, “inactive”.
With `CCCC[n+]1ccccc1` the entry was “inactive”.
In the case of `COP(=O)(OC)OC=C(Cl)Cl` it was “inactive”; in that of `N#CS`, “inactive”.
In the case of `CCCCCCCCCCCCCCCCn1cc[n+](C)c1`, the Potency entry was “inactive and 49.4 µM (active) and 39 µM (active)”.
As to `C=CCOC(Cn1ccnc1)c1ccc(Cl)cc1Cl` (stereo not given), the Potency entry is “inactive”.
For the compound `CC[N+]1(C)CCCC1`, the Potency entry is “inactive”.
Regarding `CCCC[n+]1ccccc1C`, the Potency result was “inactive”.
With `CC(=O)O`, the Potency result is “inactive”.
On to `O=C(O)COc1ccc(Cl)cc1Cl`, for which the Potency entry is “inactive”.
With `CCOP(=S)(OCC)Oc1ccc2c(C)c(Cl)c(=O)oc2c1` the entry was “inactive”.
`O=[N+]([O-])O`: the Potency entry was “inactive”.
In the case of `CC(=O)[O][Hg][c]1ccccc1` it was 1.72 µM (active) and 2.45 µM (active) and 1.51 µM (active); in that of `Nc1ccccc1`, “inactive”; in that of `C[C@]12CCC(=O)C=C1CC[C@@H]1[C@@H]2CC[C@]2(C)C(=O)CC[C@@H]12`, “inactive”.
In the case of `CCCC[N+]1(C)CCCCC1` it was “inactive”; in that of `O=C(O)C(Cl)Cl`, “inactive”.
In the case of `CCn1cc[n+](C)c1C` it was “inactive”.
Consider `Nc1ccc(-c2ccc(N)cc2)cc1`, for which the Potency result is “inactive”.
In the case of `Cc1cc(Cl)ccc1N` it was “inactive and 38.9 µM (active)”; in that of `Oc1cccc2cccnc12`, “inactive and 6.16 µM (active)”.
